The structures appear in SMILES notation. Inconclusive results are not listed. Activity calls are given as the source filed them. Unless noted, calls come from the whole dose curve; as a rule, active = well fitted curve in the direction sought with a large enough effect in the repeat runs; inconclusive = weak or mixed curves; inactive = no such curve, though single readings can be large; an effect the other way counts as inactive or inconclusive.

Data on 14 compounds can be found in PubChem BioAssay (Tox21).

Test [1] in a line: qHTS assay to identify small molecule antagonists of the thyroid receptor (TR) signaling pathway - cell viability counter screen (AID 743064). Note: nearly all actives have a fitted effect of over 50% in size. Note: potency is the fitted concentration of half-maximal effect. In short, it runs like this:
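Same-well viability check: GH3.TRE-Luc cells stimulated with 1 nM T3 alongside test compound for 23.5 h, followed by CellTiter-Fluor fluorescence.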
A general note: Quantitative high-throughput screening tests each substance at several concentrations.

A short description of test [2]: qHTS assay to identify small molecule antagonists of the thyroid receptor (TR) signaling pathway (AID 743065). Note: nearly all actives have a fitted effect of over 55% in size. Note: potency is the fitted concentration of half-maximal effect. The method in brief:
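GH3.TRE-Luc rat pituitary cells carrying two TR response elements driving luciferase were plated for 4 h, given compound plus 1 nM T3 (final), and incubated 23.5 h at 37 C. ONE-Glo luminescence measured reporter inhibition; CellTiter-Fluor fluorescence tracked cytotoxicity.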

Test [3] concerns thyroid hormone receptor (rat, GH3 cells). The test can be described thus: qHTS assay to identify small molecule agonists of the thyroid receptor (TR) signaling pathway (AID 743066; calls by dose curve).
Test [4] in a line: qHTS assay to identify small molecule antagonists of the estrogen receptor alpha (ER-alpha) signaling pathway - cell viability counter screen (AID 743074; calls by dose curve;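 note: HEK293 cells carrying ER-alpha-UAS-bla reporter stimulated with 17beta-estradiol; nearly all actives have a fitted effect of over 45% in size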).
The target of test [5] is Estrogen receptor (Homo sapiens) (UniProt P03372). The test can be described thus: qHTS assay to identify small molecule agonists of the estrogen receptor alpha (ER-alpha) signaling pathway (AID 743075; calls by dose curve;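 note: HEK293 GripTite cells with ER-alpha and UAS-driven beta-lactamase reporter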).
Sequence of Estrogen receptor (Homo sapiens) (P03372 whole entry, looked up): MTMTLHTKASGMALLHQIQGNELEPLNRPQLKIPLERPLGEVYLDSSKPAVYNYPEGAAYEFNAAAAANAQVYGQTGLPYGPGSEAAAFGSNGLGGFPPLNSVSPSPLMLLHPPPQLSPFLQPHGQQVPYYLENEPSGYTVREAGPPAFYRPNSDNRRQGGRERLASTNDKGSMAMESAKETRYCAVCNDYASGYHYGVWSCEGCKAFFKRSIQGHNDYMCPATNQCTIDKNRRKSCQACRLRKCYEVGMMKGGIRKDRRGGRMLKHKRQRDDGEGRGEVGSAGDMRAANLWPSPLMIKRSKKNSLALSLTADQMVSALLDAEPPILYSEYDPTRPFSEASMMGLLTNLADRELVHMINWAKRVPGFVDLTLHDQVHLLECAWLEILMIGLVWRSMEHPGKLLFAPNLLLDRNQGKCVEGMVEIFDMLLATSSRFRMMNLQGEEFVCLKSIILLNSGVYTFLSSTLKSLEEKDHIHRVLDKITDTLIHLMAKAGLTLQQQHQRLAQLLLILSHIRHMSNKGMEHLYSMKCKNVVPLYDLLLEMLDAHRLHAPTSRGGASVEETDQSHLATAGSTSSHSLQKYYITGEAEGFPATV
Test [6] has the same target. The test can be described thus: qHTS assay to identify small molecule agonists of the estrogen receptor alpha (ER-alpha) signaling pathway using the BG1 cell line (AID 743079). Note: nearly all actives have a fitted effect of over 20% in size.
Test [7] is described as follows: qHTS assay to identify small molecule antagonists of the estrogen receptor alpha (ER-alpha) signaling pathway using the BG1 cell line (AID 743080; calls by dose curve;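 note: BG1 cells stimulated with 17beta-estradiol alongside compound; series mostly up to about 70 µM; nearly all actives have a fitted effect of over 25% in size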). The method in brief: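 Luciferase inhibition measured with ONE-Glo after 30 min at RT in BG1Luc4E2 cells given test compounds and 17beta-estradiol for 21.5 h at 37 C; CellTiter-Fluor viability read in the same wells beforehand.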

Test [8] is described as follows: qHTS assay to identify small molecule antagonists of the estrogen receptor alpha (ER-alpha) signaling pathway using the BG1 cell line - cell viability counter screen (AID 743081).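 Note: compound given together with 17beta-estradiol as the ER stimulus; series mostly up to about 70 µM; nearly all actives have a fitted effect of over 45% in size.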
Another test has as its target Aromatase (Homo sapiens) (UniProt P11511). The test can be described thus: qHTS assay to identify aromatase inhibitors (AID 743083). Note: series mostly up to about 70 µM; nearly all actives have a fitted effect of over 55% in size.
A short description of test [9]: qHTS assay to identify aromatase inhibitors - cell viability counter screen (AID 743084).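 Note: cells stimulated with testosterone during compound exposure; nearly all actives have a fitted effect of over 55% in size.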
Test [10] addresses Aryl hydrocarbon receptor (Homo sapiens) (UniProt P35869). As to the kind of experiment: qHTS assay to identify small molecule that activate the aryl hydrocarbon receptor (AhR) signaling pathway (AID 743085).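 Note: HG2L7.5c1 human HepG2 liver cells with stably integrated DRE-driven firefly reporter; series mostly up to about 70 µM; nearly all actives have a fitted effect of over 15% in size.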 The method in brief:
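Reporter assay in engineered HepG2 line HG2L7.5c1, whose plasmid carries twenty dioxin responsive elements upstream of firefly luciferase. Treatment lasted 24 h at 37C; ONE-Glo luminescence gauged induction.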

Test [11] is described as follows: qHTS assay to identify small molecule that activate the aryl hydrocarbon receptor (AhR) signaling pathway - cell viability counter screen (AID 743086).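 Note: HepG2 liver cells carrying the AhR DRE luciferase reporter; series mostly up to about 70 µM; nearly all actives have a fitted effect of over 45% in size.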 The method in brief:
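HepG2-AhR-luc (HG2L7.5c1) cells, 4000/well, were preincubated 5 h at 37C, exposed to compound in qHTS format for 24 hr at 37C, then given CellTiter-Fluor for 30 min; viability was read as fluorescence in the reporter wells.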

Test [12] has as its target Peroxisome proliferator-activated receptor gamma (Homo sapiens) (UniProt P37231). As to the kind of experiment: qHTS assay to identify small molecule antagonists of the peroxisome proliferator-activated receptor gamma (PPARg) signaling pathway (AID 743191; calls by dose curve; note: series mostly up to about 63 µM; nearly all actives have a fitted effect of over 30% in size). In short, it runs like this: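 GeneBLAzer PPARg UAS-bla HEK293H cells carrying a UAS-driven beta-lactamase reporter were plated at 3000 cells/well, preincubated 5 h at 37C, then given compound for 17 h at 37C; LiveBLAzer B/G FRET substrate was read after 1 h at room temperature.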

The nature of test [13]: qHTS assay for small molecule agonists of the antioxidant response element (ARE) signaling pathway (AID 743202; active = well fitted activation curve with a large enough effect in the signal ratio in the repeat runs, not every such curve was filed as active; the % refers to the signal ratio). The method in brief:
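Read-out: LiveBLAzer B/G FRET substrate fluorescence after 2 h at room temperature, following 16 h compound treatment at 37 C of HepG2 cells carrying an ARE-driven beta-lactamase reporter.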

A short description of test [14]: qHTS assay for small molecule agonists of the antioxidant response element (ARE) signaling pathway - cell viability counter screen (AID 743203; calls by dose curve; note: nearly all actives have a fitted effect of over 55% in size). In short, it runs like this:
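Cells (ARE-bla HepG2, 2,000/well) receive DMSO-dissolved compounds after a 5 hrs rest. Plates incubate 16 hrs at 37C/5% CO2. CellTiter-Glo luminescence is then recorded after 30 min at room temperature.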

Test [15] in a line: qHTS assay for small molecule activators of the heat shock response signaling pathway - cell viability counter screen (AID 743209). Note: nearly all actives have a fitted effect of over 50% in size. The method in brief:
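Quantitative HTS format, Tox21 10K library. HeLa cells carrying an HSE-driven beta-lactamase reporter were treated 5 h at 37 C, then assessed for viability by CellTiter-Glo luminescence.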

Test [16] has as its target Peroxisome proliferator-activated receptor gamma (Homo sapiens) (UniProt P37231). As to the kind of experiment: qHTS assay to identify small molecule agonists of the peroxisome proliferator-activated receptor gamma (PPARg) signaling pathway (AID 743094; active = well fitted activation curve with a large enough effect in the signal ratio in the repeat runs, not every such curve was filed as active; the % refers to the signal ratio). In short, it runs like this:
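Stably transfected HEK293H cells (GeneBLAzer PPARg UAS-bla) were incubated with test substances for 17 h at 37C after a 5 h pre-incubation; beta-lactamase activity was then detected by FRET substrate fluorescence.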

Test [17] in a line: qHTS assay to identify small molecule antagonists of the peroxisome proliferator-activated receptor gamma (PPARg) signaling pathway - cell viability counter screen (AID 743194). Note: nearly all actives have a fitted effect of over 55% in size. In short, it runs like this:
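PPARg-UAS-bla HEK293H cells were plated, rested 5 h at 37 C, then treated with compounds plus rosiglitazone (50 nM final) for 17 h at 37 C; viability was then read by CellTiter-Glo luminescence after 30 min at room temperature.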

Test [18] in a line: qHTS assay for small molecule activators of the heat shock response signaling pathway (AID 743210; active = well fitted activation curve with a large enough effect in the signal ratio in the repeat runs, with a control signal flat, not every such curve was filed as active; the % refers to the signal ratio; note: series mostly up to about 63 µM). In short, it runs like this:
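HSE-bla HeLa cells (beta-lactamase reporter under heat shock response elements) were exposed to compounds for 5 h at 37 C, then loaded with LiveBLAzer B/G FRET substrate for 2.5 h at room temperature before fluorescence reading.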

Sequence of Peroxisome proliferator-activated receptor gamma (Homo sapiens) (P37231 whole entry, looked up): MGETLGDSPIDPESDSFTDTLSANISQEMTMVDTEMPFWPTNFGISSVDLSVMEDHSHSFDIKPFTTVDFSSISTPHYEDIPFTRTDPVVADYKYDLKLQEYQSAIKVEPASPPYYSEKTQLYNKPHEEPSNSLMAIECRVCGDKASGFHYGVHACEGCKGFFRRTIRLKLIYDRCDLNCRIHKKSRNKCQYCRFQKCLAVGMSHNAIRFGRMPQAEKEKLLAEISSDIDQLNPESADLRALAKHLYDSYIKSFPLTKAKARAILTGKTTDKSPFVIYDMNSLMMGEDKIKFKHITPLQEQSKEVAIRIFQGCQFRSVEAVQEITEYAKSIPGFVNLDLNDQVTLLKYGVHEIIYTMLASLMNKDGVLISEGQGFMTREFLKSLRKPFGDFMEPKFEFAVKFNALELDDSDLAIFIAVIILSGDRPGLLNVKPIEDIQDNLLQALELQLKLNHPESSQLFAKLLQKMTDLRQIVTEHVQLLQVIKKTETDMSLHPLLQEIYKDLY
Sequence of Aromatase (Homo sapiens) (P11511 whole entry, looked up): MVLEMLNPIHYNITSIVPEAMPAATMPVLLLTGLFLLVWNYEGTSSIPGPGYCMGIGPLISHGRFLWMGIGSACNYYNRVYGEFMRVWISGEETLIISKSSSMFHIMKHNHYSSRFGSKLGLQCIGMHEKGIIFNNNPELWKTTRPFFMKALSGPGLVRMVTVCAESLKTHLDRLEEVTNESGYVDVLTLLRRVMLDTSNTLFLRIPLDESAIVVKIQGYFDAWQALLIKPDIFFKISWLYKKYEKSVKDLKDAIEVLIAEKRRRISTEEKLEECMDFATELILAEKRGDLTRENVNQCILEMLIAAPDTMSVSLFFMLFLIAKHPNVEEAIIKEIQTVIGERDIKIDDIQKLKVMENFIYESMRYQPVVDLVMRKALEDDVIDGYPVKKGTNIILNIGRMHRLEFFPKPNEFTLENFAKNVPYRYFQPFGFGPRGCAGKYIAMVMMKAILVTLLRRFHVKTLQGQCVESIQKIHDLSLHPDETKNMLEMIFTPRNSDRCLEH
Sequence of Aryl hydrocarbon receptor (Homo sapiens) (P35869 whole entry, looked up): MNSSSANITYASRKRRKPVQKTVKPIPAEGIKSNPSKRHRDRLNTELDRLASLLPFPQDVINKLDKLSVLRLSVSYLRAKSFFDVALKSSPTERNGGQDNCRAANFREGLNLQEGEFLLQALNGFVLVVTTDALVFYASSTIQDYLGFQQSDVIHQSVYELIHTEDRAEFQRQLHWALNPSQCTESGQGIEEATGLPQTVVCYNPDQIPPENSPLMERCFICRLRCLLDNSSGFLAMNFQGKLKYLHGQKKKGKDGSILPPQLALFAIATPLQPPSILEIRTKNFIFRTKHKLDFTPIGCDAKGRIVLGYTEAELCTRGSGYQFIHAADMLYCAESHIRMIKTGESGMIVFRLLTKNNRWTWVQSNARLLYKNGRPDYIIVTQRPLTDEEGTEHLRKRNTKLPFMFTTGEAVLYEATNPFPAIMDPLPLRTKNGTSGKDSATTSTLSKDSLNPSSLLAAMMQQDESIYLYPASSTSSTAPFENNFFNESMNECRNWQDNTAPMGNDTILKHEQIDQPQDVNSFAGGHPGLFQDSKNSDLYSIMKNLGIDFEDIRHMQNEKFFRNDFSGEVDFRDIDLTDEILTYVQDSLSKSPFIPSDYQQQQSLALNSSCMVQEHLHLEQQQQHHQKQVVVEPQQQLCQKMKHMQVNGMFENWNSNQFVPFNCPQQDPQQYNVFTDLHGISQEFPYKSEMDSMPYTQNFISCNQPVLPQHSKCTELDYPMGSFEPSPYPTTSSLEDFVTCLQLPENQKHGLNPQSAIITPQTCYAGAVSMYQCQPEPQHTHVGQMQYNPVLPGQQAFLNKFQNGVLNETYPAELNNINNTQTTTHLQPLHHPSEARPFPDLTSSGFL

On to `COC(=O)CCCCCCCCC(=O)OC`, for which the Potency entry in test [1], in test [2], in test [3], in test [5], in test [6] and in test [7] was “inactive” throughout. In addition, the Potency entry (with Aromatase (Homo sapiens); in test [9]; in test [10]; in test [11]; in test [13]) was “inactive” throughout. Also, the call in test [4], in [8], in test [12], in [14] and in test [15] was inactive.
`O=C(O)C(O)[C@H](O)[C@@H](O)[C@H](O)[C@H](O)CO` (stereo not given in full): the Potency entry in [1], in test [2], in test [3], in test [5], in [6] and in [7] was “inactive” throughout. The Potency result (in the test with Aromatase (Homo sapiens); in test [9]; in [10]; in test [17]; in [13]) was “inactive” each time. For the same compound, the result in [4], in test [8], in test [16], in test [12], in test [14] and in test [15] was inactive. Further, the call in test [18] was inactive.
As to `CC(=O)OC(C)(C)C`, the Potency result in test [1], in [2], in test [3], in [5], in test [6] and in [7] was “inactive” each time. In addition, the Potency result (in the test with Aromatase (Homo sapiens); in test [9]; in test [10]; in [17]; in test [13]) was “inactive” in each case. Besides, the compound was called inactive in [4], in test [8], in test [16], in test [12], in test [14] and in test [15].
As to `COC(=O)CCCC(=O)O`, the Potency entry in [1], in test [2], in test [3], in test [5], in [6] and in test [7] was “inactive” each time. The Potency result (in the test with Aromatase (Homo sapiens); in test [9]; in test [10]) was “inactive” in each case. The outcome in test [4], in [8], in test [16], in [12], in [14] and in test [15] was inactive. The compound was called inactive in [18].
With `CCn1cc(C(=O)O)c(=O)c2cc(F)c(N3CCN(C)CC3)cc21`, the Potency result in test [1], in [2], in test [3], in [5], in [6] and in test [7] was “inactive” in each case. The Potency result (in the test with Aromatase (Homo sapiens); in [9]; in test [10]; in test [11]; in test [17]) was “inactive” throughout. The compound was called inactive in [4], in test [8], in [16], in test [12], in test [14] and in test [18].
On to `CCCOc1ccccc1-c1nc2n[nH]nc2c(=O)[nH]1`, for which the Potency result in test [1], in test [2], in test [3], in test [5], in [6] and in test [7] was “inactive” each time. The Potency result (in the test with Aromatase (Homo sapiens); in test [9]; in [17]) was “inactive” in each case. In addition, the outcome in test [4], in test [8], in test [14], in test [15] and in [18] was inactive.
Consider `OCc1ccccn1`, for which the Potency result in [1], in test [2], in [3], in test [5], in test [6] and in [7] was “inactive” each time. In addition, the Potency entry (with Aromatase (Homo sapiens); in [9]; in test [10]; in [11]) was “inactive” throughout. Also, the compound was called inactive in test [4], in test [8], in [12], in [14], in [15] and in [18].
As for `Cc1c(C)n(CCN(C)C)c2ccc(C(=O)OCCN(C)C)cc12`, the Potency is 26.6 µM (active) in test [1] and 21.1 µM (active) in test [2]. Besides, the Potency entry (in test [3]; in [5]; with Aromatase (Homo sapiens); in test [9]; in [17]) was “inactive” throughout. Besides, the compound was classed as inactive in test [4], in test [16], in [12], in [14], in test [15] and in test [18].
For `CC(=O)N[C@@H](CCC(N)=O)C(=O)O`, the Potency entry in test [1], in test [2], in test [3], in [5], in test [6] and in [7] was “inactive” throughout. In addition, the Potency entry (with Aromatase (Homo sapiens); in test [9]; in [10]; in [11]; in test [17]; in test [13]) was “inactive” in each case. In addition, the call in test [4], in test [14], in [15] and in test [18] was inactive.
Regarding `OCCCCCCO`, the Potency entry (in [1]; in test [2]; in test [3]; with Aromatase (Homo sapiens); in test [9]; in test [10]) was “inactive” throughout. The Potency entry in [11], in test [17] and in test [13] was “inactive” each time. Further, the outcome in test [4], in test [8], in test [16], in test [12], in test [14] and in test [15] was inactive. For the same compound, in [18], the compound was called inactive.
In the case of `O=Cc1ccccc1[N+](=O)[O-]`, the Potency result in [1], in test [2], in [3], in [5], in test [6] and in test [7] was “inactive” each time. Besides, the Potency entry (with Aromatase (Homo sapiens); in test [9]; in [10]; in test [11]; in test [17]) was “inactive” throughout. The compound was classed as inactive in test [4], in [8], in test [14], in [15] and in test [18].
With `C=CCn1c(=O)n([C@@H]2O[C@H](CO)[C@@H](O)[C@H]2O)c2nc(N)[nH]c(=O)c21`, the Potency entry in test [1], in [2], in [3], in [5], in [6] and in [7] was “inactive” each time. The Potency entry (with Aromatase (Homo sapiens); in test [9]; in [10]; in test [17]; in test [13]) was “inactive” each time. For the same compound, the compound was called inactive in test [4], in [8], in test [16], in test [14] and in [15].
In the case of `Nc1nc2c(ncn2CCC(CO)CO)c(=O)[nH]1`, the Potency entry in [1], in test [2], in test [3], in test [5], in test [6] and in test [7] was “inactive” in each case. In addition, the Potency entry (with Aromatase (Homo sapiens); in test [9]; in test [10]; in test [11]; in test [17]; in test [13]) was “inactive” throughout. In addition, the result in [4], in [8], in test [12], in test [14] and in test [15] was inactive.
With `O=C(O)c1cccc(C(=O)O)n1`, the Potency result in [1], in [2], in test [3], in [5], in [6] and in test [7] was “inactive” throughout. The Potency result (in the test with Aromatase (Homo sapiens); in test [9]; in [10]; in test [11]) was “inactive” in each case. The call in test [4], in [8], in test [16], in [12], in [14] and in test [15] was inactive. Besides, the result in [18] was inactive.
